Compound activity as filed in PubChem BioAssay.
Shown are actives, neighbours in structure and some others; about 1.2% of the full set was active somewhere.
NCOA3 inh: human NCOA3 inhibition; inhibition, % at 3.6 µM; HEK293 GAL4-SRC3 luciferase reporter, luminescence; Q9Y6Q9; 360,000 compounds, 0.17% hits;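 active means inhibition above a per-campaign cutoff, the mean of all compounds plus 3 SD, cut at about 60% in these data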;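 further: higher means less SRC3-driven luciferase light from the GAL4 reporter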
SRC2 inh: human SRC2 (NCOA2) inhibition. HEK293 GAL4-SRC2 luciferase reporter, luminescence. inhibition, % at 9 µM. 370,000 compounds, 0.17% hits. AID 651957;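 active means inhibition above the mean inhibition of all tested compounds plus 3 SD, set per campaign, cut at about 52% in these data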
Gli-Sufu block: blocks Gli-Sufu signaling in a luciferase reporter | Sufu-KO-LIGHT fibroblasts, Gli luciferase reporter luminescence | 340,000 compounds, 0.74% hits | inhibition, % at 5 µM | AID 588413;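 active means inhibition above about 55%, limit read from the data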
NR5A2 inv ag: suppresses constitutive activity of human LRH-1; AID 602396; O00482; 360,000 compounds, 0.13% hits; HEK293T StAR-luciferase reporter, LRH-1 transfected, 24 h; inhibition, % at 3.6 µM;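 active means inhibition above the mean inhibition of all tested compounds plus 3 SD, cut at about 73% in these data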
SRC1 inh: inhibits human SRC1 coactivator; AID 588354; HEK293 GAL4-SRC1 luciferase reporter, luminescence; inhibition, % at 3.6 µM; 360,000 compounds, 0.12% hits;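 active means inhibition above the campaign mean plus 3 SD, with each screening campaign given its own cutoff, cut at about 60% in these data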
COUP-TFII inh: blocks human COUP-TFII nuclear receptor; 370,000 compounds, 0.7% hits; P24468; HEK293T NGFI-A luciferase reporter, luminescence; inhibition, % at 8.6 µM; AID 686940;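 active means inhibition above a per-plate cutoff, mean inhibition of test wells between control levels plus 3 SD, cut at about 38% in these data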;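 further: cells cotransfected with COUP-TFII expression vector driving the NGFI-A reporter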
Target sequence (P24468 whole entry, looked up): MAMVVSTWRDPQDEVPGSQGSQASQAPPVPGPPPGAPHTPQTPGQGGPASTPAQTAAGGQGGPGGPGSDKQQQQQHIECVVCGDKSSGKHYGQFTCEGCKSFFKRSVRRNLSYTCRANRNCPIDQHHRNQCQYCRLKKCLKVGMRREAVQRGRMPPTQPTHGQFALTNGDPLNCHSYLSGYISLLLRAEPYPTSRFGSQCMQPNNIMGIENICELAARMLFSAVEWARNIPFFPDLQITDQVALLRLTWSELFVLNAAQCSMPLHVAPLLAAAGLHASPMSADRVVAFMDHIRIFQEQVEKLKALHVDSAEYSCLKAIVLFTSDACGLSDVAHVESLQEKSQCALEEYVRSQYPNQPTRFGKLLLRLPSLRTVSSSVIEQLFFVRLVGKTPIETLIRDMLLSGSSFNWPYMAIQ
VP16 Luc counter: VP16 inhibition counter-screen for COUP-TFII | inhibition, % at 8.5 µM | AID 687007 | shares compounds with COUP-TFII inh | 2,500 compounds, 25% hits | HEK293 Gal4-VP16 luciferase reporter, luminescence; in the data active means inhibition above about 13%
NR2F2 inh conf: confirmation of human COUP-TFII (NR2F2) inhibitors | shares compounds with COUP-TFII inh | inhibition, % at 8.5 µM | 2,500 compounds, 45% hits | HEK293 NGFI-A luciferase reporter, luminescence | AID 687008;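 active means mean inhibition over three repeats above a set limit taken from the earlier primary screen, cut at about 38% in these data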
Of the large screens only hits and unclear results are named; the others gave an inactive call (follow-up assays come after a bar, where shown); ! = repeats disagree.

CC1(C(=O)Nc2ccc3c(c2)OCO3)CCN1C(=O)Cc1ccc(-c2ccccc2)cc1 (stereo not drawn)	COUP-TFII inh 42.5 (no result: Gli-Sufu block) | VP16 Luc counter inactive | NR2F2 inh conf inactive
O=C(Nc1nccs1)c1cc2c(s1)CCCCC2	SRC2 inh 58, COUP-TFII inh 42 | VP16 Luc counter inactive | NR2F2 inh conf inactive
Cc1ccc(CN2CC(N3CCC[C@@H]3C)CS2(=O)=O)cc1 (stereo partly drawn)	none (no result: NCOA3 inh, Gli-Sufu block, NR5A2 inv ag, SRC1 inh)
Cc1ccc(NC(=O)C2CCN(c3nnc(-n4cccc4)s3)CC2)c(C)c1	none (no result: NCOA3 inh, Gli-Sufu block, NR5A2 inv ag, SRC1 inh)
CN(Cc1c(F)cccc1Cl)C(=O)c1cccc(S(=O)(=O)N2CCN(Cc3ccccc3)CC2)c1	none
CCSc1nc2ccccc2n1C(=O)/C=C/c1ccc(OC)c(OC)c1	COUP-TFII inh 57.5 | VP16 Luc counter inactive | NR2F2 inh conf 66.7
COc1ccc(C(=O)NCC(=O)OCc2ccc(F)cc2Cl)cc1OC	none
COc1ccc(C2CC(=O)C(c3ccc([N+](=O)[O-])cc3)=CN2Cc2ccccc2)cc1 (stereo not drawn)	none (no result: NCOA3 inh, Gli-Sufu block, NR5A2 inv ag, SRC1 inh)
COc1cccc(NC(=O)Nc2nc(-c3ccc(OC)c(OC)c3)cs2)c1	NCOA3 inh 71.8, SRC2 inh 75.2, SRC1 inh 71.1, COUP-TFII inh 73.1 | VP16 Luc counter 72.2 | NR2F2 inh conf 100.4
Cc1ccc(S(=O)(=O)N(C)Cc2ccc(C(=O)N/N=C/c3ccc(OC(F)F)cc3OC(F)F)cc2)cc1	COUP-TFII inh 70 | VP16 Luc counter inactive | NR2F2 inh conf 74
COC(=O)[C@]12C[C@H](CC(=O)N3CCN(C(=O)c4ccco4)CC3)C(=O)N(Cc3ccc4c(c3)OCO4)C1=C[C@H](COCc1ccccc1)O[C@@H]2C	none (no result: NCOA3 inh, Gli-Sufu block, NR5A2 inv ag, SRC1 inh)
Cn1c(=O)cc(OCCCC(=O)Nc2cc(-c3cn[nH]c3)ccn2)c2ccccc21	COUP-TFII inh 54.7 (no result: NCOA3 inh, SRC2 inh, Gli-Sufu block, NR5A2 inv ag, SRC1 inh) | VP16 Luc counter 34.7 | NR2F2 inh conf inactive
CCc1cc(C(=O)NC2CCCc3c2cnn3-c2cccc(C)c2C)n(C)n1 (stereo not drawn)	Gli-Sufu block 82.5, COUP-TFII inh 64.4 (no result: NCOA3 inh, NR5A2 inv ag, SRC1 inh) | VP16 Luc counter inactive | NR2F2 inh conf 66.2
CC(=O)OC12CCCN(C1)/C(=C/c1cccc(Cl)c1)C2 (stereo not drawn)	none (no result: NCOA3 inh, Gli-Sufu block, NR5A2 inv ag, SRC1 inh)
COc1ccc(-c2nsc3c(N4CCCCC4)ncnc23)cc1	COUP-TFII inh 57 | VP16 Luc counter inactive | NR2F2 inh conf 63
CCN(c1ccccc1)S(=O)(=O)c1ccc(C(=O)Nc2cccc(NC(C)=O)c2)cc1	none
O[C@H](COc1cccc(F)c1)CN1CCC(C(O)(c2ccccc2)c2ccccc2)CC1	none (no result: NCOA3 inh, Gli-Sufu block, NR5A2 inv ag, SRC1 inh)
CC(=O)c1sc(NC(=O)C=C(C)C)nc1C	none
CN1CCC(N[C@@H](Cc2c[nH]c3ccccc23)C(=O)NCCCc2ccccc2)(C(=O)NCCc2c[nH]c3ccccc23)CC1	none (no result: NCOA3 inh, SRC2 inh, Gli-Sufu block, NR5A2 inv ag, SRC1 inh)
CCOc1ccc(CCNC(=O)c2cc3sccc3n2CC)cc1OCC	COUP-TFII inh 50 | VP16 Luc counter inactive | NR2F2 inh conf inactive
COc1ccc2c(c1)CCCN2C(=O)C1CCCN(S(=O)(=O)c2cccs2)C1 (stereo not drawn)	none (no result: NCOA3 inh, Gli-Sufu block, NR5A2 inv ag, SRC1 inh)
COc1ccc(N2CCN(C(=O)CCCCCn3c(=S)[nH]c4ccc(N5CCOCC5)cc4c3=O)CC2)cc1	COUP-TFII inh 42.2 (no result: Gli-Sufu block) | VP16 Luc counter inactive | NR2F2 inh conf inactive
C[C@@H]1CN([C@H](C)CO)C(=O)c2cc(NC(=O)Nc3ccccc3)ccc2O[C@@H](C)CCCCO[C@H]1CN(C)S(=O)(=O)c1ccc(F)cc1	none (no result: NCOA3 inh, SRC2 inh, Gli-Sufu block, NR5A2 inv ag, SRC1 inh)
CSc1ccccc1OCc1cc(C(=O)NC(C)c2cnn(C)c2)no1 (stereo not drawn)	none
COCCCNC(=O)c1oc(=O)c2ccccc2c1-c1ccc(C)cc1	none (no result: NCOA3 inh, Gli-Sufu block, NR5A2 inv ag, SRC1 inh)
NC(=O)c1ccc(N2CCN(S(=O)(=O)c3ccccc3)CC2)c([N+](=O)[O-])c1	Gli-Sufu block 56.5, COUP-TFII inh 53.6 | VP16 Luc counter inactive | NR2F2 inh conf 42.9
CCc1ccn2cc(-c3cc(-c4ccccc4)no3)nc2c1	SRC2 inh 74, Gli-Sufu block 56, COUP-TFII inh 88 | VP16 Luc counter 18 | NR2F2 inh conf 67
COc1cccc(-c2nnc3sc(-c4ccccn4)nn23)c1	none
O=C(Nc1nc(-c2ccccc2)cs1)c1ccc(S(=O)(=O)N2CCc3ccccc32)cc1	COUP-TFII inh 50.7 | VP16 Luc counter inactive | NR2F2 inh conf inactive
COc1cc(/C=C/C(=O)c2ccc3c(c2)OCCO3)cc(Br)c1OCC(=O)N(C)C	SRC2 inh 54.8, COUP-TFII inh 37.6 | VP16 Luc counter 30.6 | NR2F2 inh conf inactive
O=C(O)c1cccc(CSc2nnc(COc3ccccc3)o2)c1	COUP-TFII inh 41.0 | VP16 Luc counter 34.6 | NR2F2 inh conf inactive
O=C(/C=C/c1cccs1)NC(=S)NNC(=O)c1ccccc1O	NCOA3 inh 80, NR5A2 inv ag 88, SRC1 inh 65, COUP-TFII inh 60 | VP16 Luc counter 21 | NR2F2 inh conf 63
Cc1noc(C)c1COC(=O)c1cccc(S(=O)(=O)N2CCCCCC2)c1	COUP-TFII inh 60 | VP16 Luc counter inactive | NR2F2 inh conf inactive
CCCCCCCCN1C(=O)[C@@H](CC(=O)NCc2cccc(C(F)(F)F)c2)C[C@@]2(C(=O)OC)C1=C[C@H](C1CCCC1)O[C@@H]2C	none (no result: NCOA3 inh, Gli-Sufu block, NR5A2 inv ag, SRC1 inh)
CCC(=NCc1ccco1)c1c(C(F)(F)F)[nH]n(-c2nc3ccccc3s2)c1=O	none
COc1ccc(Cn2ccc3ccc(-c4ccc5ccn(Cc6ccc(C#N)cc6)c5c4)cc32)cc1	none (no result: NCOA3 inh, Gli-Sufu block, NR5A2 inv ag, SRC1 inh)
Brc1ccc2nc(-c3ccc(CN4CCC(c5nc6ccccc6[nH]5)CC4)cc3)c(-c3ccccc3)nc2c1	none (no result: NCOA3 inh, Gli-Sufu block, NR5A2 inv ag, SRC1 inh)
Cc1cc(NS(=O)(=O)c2ccc(NC(=O)CSc3nnc(-c4ccccn4)n3-c3ccccc3)cc2)nc(C)n1	none (no result: NCOA3 inh, Gli-Sufu block, NR5A2 inv ag, SRC1 inh)
Cc1cc(C(=O)N/N=C/c2c(CO)cnc(C)c2O)c2ccccc2n1	none
O=C(NCc1cccc(Cl)c1)c1cc(COc2ccc3ncccc3c2)on1	COUP-TFII inh 68.0 | VP16 Luc counter inactive | NR2F2 inh conf 55.1
Cc1ccc(C(=O)O/N=C(\N)c2ccccn2)cc1	SRC2 inh 57, COUP-TFII inh 57 | VP16 Luc counter inactive | NR2F2 inh conf inactive
Cc1ccc(NC(=O)c2cc(-c3cc(Cl)ccc3C)n[nH]2)cc1NS(C)(=O)=O	COUP-TFII inh 50 (no result: Gli-Sufu block) | VP16 Luc counter inactive | NR2F2 inh conf 41
COc1ccc(C(=O)OCC(=O)c2ccc(C3CCCCC3)cc2)cc1	none
O=Cc1s/c(=N\S(=O)(=O)c2ccccc2)n(CCCCl)c1Cl	COUP-TFII inh 59.9 | VP16 Luc counter 62.4 | NR2F2 inh conf 45.9
CCOC(=O)[C@]12CCCCC/C=C\1N(CCc1ccc(Cl)cc1)C(=O)[C@H]2CC(=O)NCc1cccs1	none (no result: NCOA3 inh, Gli-Sufu block, NR5A2 inv ag, SRC1 inh)
O=C(Nc1ccccc1O)c1ccc(NS(=O)(=O)c2cccc3cccnc23)cc1	COUP-TFII inh 40 | VP16 Luc counter inactive | NR2F2 inh conf 38
